# About 79,000 compounds went through this panel and 15% of them were active in at least one assay; those are over-represented in the sample as a whole. A number with no mark means an inactive call. Activity calls are given as the source filed them. No stated cut-off is given here; in the data, active means growth inhibition above about 70%; inactive means the rest.
# Experiments:
# [1] = NCI Yeast Anticancer Drug Screen. Data for the rad50 strain (AID 155);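 further: 0% = growth of vehicle-only cultures of the same strain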; conditions: S. cerevisiae rad50 strain growth inhibition, stronger effect = higher value
# Summary of the method: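 Readout: growth inhibition relative to vehicle-treated cultures. Compound exposure was carried out in a genetically defined yeast strain deficient in DNA damage repair.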
# [2] = NCI Yeast Anticancer Drug Screen. Data for the mec2-1 strain (AID 157); conditions: S. cerevisiae mec2-1 strain, stronger effect = higher value
# Summary of the method: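 Using mec2-1 yeast: add compound, measure growth, express inhibition versus vehicle-treated cultures.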
# [3] = NCI Yeast Anticancer Drug Screen. Data for the sgs1 mgt1 strain (AID 161);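 further: 0% = growth of cultures given vehicle only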; conditions: S. cerevisiae sgs1 mgt1 strain, stronger effect = higher value
# Summary of the method: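 Growth of a repair-deficient yeast mutant was monitored after compound treatment and expressed as inhibition relative to vehicle-treated cultures.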
# [4] = NCI Yeast Anticancer Drug Screen. Data for the cln2 rad14 strain (AID 165);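 further: 0% = growth equal to vehicle treated cultures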; conditions: S. cerevisiae cln2 rad14 strain, stronger effect = higher value
# Summary of the method: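 Yeast strain cln2 rad14, bearing defects in cell cycle control and DNA repair, serves as the test system; values reflect growth inhibition compared with vehicle.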
# [5] = NCI Yeast Anticancer Drug Screen. Data for the bub3 strain (AID 167); conditions: S. cerevisiae bub3 mutant strain, stronger effect = higher value
# Summary of the method: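 Readout: yeast growth inhibition, expressed relative to vehicle-only wells. The test organism is a mutant strain from a panel with lesions in DNA repair or checkpoint genes.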
# [6] = NCI Yeast Anticancer Drug Screen. Data for the mlh1 rad18 strain (AID 175); conditions: S. cerevisiae mlh1 rad18 strain growth inhibition, stronger effect = higher value
# Summary of the method: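 Steps: expose repair-defective yeast to compound; measure growth; express inhibition against vehicle-treated controls.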
# [7] = at 5.0 µM (retest, dose inferred, filed as 0.5)
# [8] = at 50.0 µM (retest, dose inferred, filed as 5.0)
Structure (SMILES),"growth inhibition [1, 7]","growth inhibition [1, 8]",growth inhibition ([1]; at 50.0 µM),"growth inhibition [2, 7]","growth inhibition [2, 8]",growth inhibition ([2]; at 50.0 µM),"growth inhibition [3, 7]","growth inhibition [3, 8]",growth inhibition ([3]; at 50.0 µM),"growth inhibition [4, 7]","growth inhibition [4, 8]",growth inhibition ([4]; at 50.0 µM),"growth inhibition [5, 7]","growth inhibition [5, 8]",growth inhibition ([5]; at 50.0 µM),"growth inhibition [6, 7]","growth inhibition [6, 8]",growth inhibition ([6]; at 50.0 µM)
O=C1c2ccccc2C(=O)c2c1ccc(C(=O)O)c2-c1ccc2ccccc2c1,5%,97% (active),97.3% (active),26%,98% (active),97.8% (active),11%,98% (active),97.5% (active),13%,96% (active),97.3% (active),-3%,98% (active),96.2% (active),8%,98% (active),97.2% (active)
CCN(CC)CC(O)CNc1ccc(NCC(O)CCl)c2c1C(=O)c1ccccc1C2=O (configuration not stated),98% (active),98% (active),36%,98% (active),98% (active),-19.1%,98% (active),98% (active),7.1%,97% (active),97% (active),10.8%,97% (active),97% (active),12.4%,99% (active),99% (active),19.1%
CCC/C(=N\O)S(=O)(=O)c1ccc(NN=O)nc1,-18%,-11%,-22.1%,-20%,1%,-26.8%,3%,-11%,-36.1%,-31%,-13%,34.5%,-33%,-18%,-4.4%,-33%,-21%,-28%
FC(F)(F)c1ccccc1NC(=S)SCc1ccco1,1%,52%,93.7% (active),1%,32%,76.3% (active),1%,45%,87.7% (active),-4%,17%,52.1%,8%,33%,81.3% (active),-2%,57%,88.3% (active)
O=C1CCC(O)N1CN1C(=O)CCC1O (configuration not stated),-4%,1%,36.1%,-4%,-17%,18.4%,9%,-3%,22.9%,-17%,10%,20.8%,18%,-4%,22.1%,-6%,-10%,46.5%
CCOC(=O)C1=NNC(C(=O)c2ccccc2)C1c1ccccc1 (configuration not stated),3%,49%,33.2%,10%,55%,19.6%,20%,83% (active),81.2% (active),4%,19%,-20.3%,8%,40%,81.8% (active),12%,82% (active),68.8%
CC(C)C1COC(c2ccc3ccccc3c2-c2c(O[Si](C)(C)C(C)(C)C)ccc3ccccc23)=N1 (configuration not stated),20%,20%,93.2% (active),14%,14%,92% (active),12%,12%,92.8% (active),13%,13%,92.7% (active),8%,8%,91.3% (active),4%,4%,91.2% (active)
CCCCCCCCCCNC(=O)CBr,2%,99% (active),83.7% (active),-2%,100% (active),64.8%,-3%,99% (active),-1.3%,5%,100% (active),18.9%,14%,99% (active),97.8% (active),6%,99% (active),94% (active)
O=C(Nc1cccc(C(F)(F)F)c1)O/N=C(/Cl)CCl,3%,100% (active),88.5% (active),-19%,100% (active),91.7% (active),-51%,99% (active),84.7% (active),-8%,100% (active),90.5% (active),-38%,100% (active),88.8% (active),-9%,100% (active),84.2% (active)
COC(=O)N/N=C(\c1ccc(O)cc1)C(C)C1(O)C(=O)Nc2ccccc21 (configuration not stated),-16%,35%,-19.5%,6%,20%,7.45%,7%,26%,16.9%,-2%,23%,-30.2%,1%,34%,-0.8%,-3%,28%,14.2%
CC1=C(\C=C/C(C)=N/N=C(C)\C=C\C2=C(C)CCCC2(C)C)C(C)(C)CCC1,3%,31%,70.8% (active),9%,52%,28.7%,27%,51%,71% (active),3%,7%,28.2%,-2%,4%,23.7%,24%,49%,44.2%
O=S(=O)(CCNCCCCC1CCCCC1)SCCNCCCCC1CCCCC1,48%,99% (active),68.3%,3%,99% (active),49.1%,70% (active),99% (active),55.1%,10%,99% (active),56.5%,16%,99% (active),98.8% (active),38%,99% (active),47%
CCCCCCCCCCCC[N+](C)(CCS(=O)(=O)[O-])Cc1ccccc1 (configuration not stated),-1%,51%,98.2% (active),6%,74% (active),99.2% (active),1%,36%,41.9%,2%,66%,77.5% (active),-2%,61%,72.1% (active),-2%,97% (active),99.2% (active)
CC1=NN(c2ccccc2)C(=O)C1N=Nc1cc(Cl)cc(S(=O)(=O)O)c1O (configuration not stated),59%,99% (active),66.3%,66%,99% (active),21.6%,21%,52%,55.7%,21%,30%,29.7%,66%,30%,26.3%,52%,99% (active),42.5%
C=C(C)C1CC2=C(O1)C(=O)c1ccccc1C2=O (configuration not stated),8%,99% (active),91.9% (active),0%,95% (active),82.5% (active),7%,99% (active),73% (active),-9%,37%,59.9%,59%,96% (active),93.1% (active),11%,98% (active),89.8% (active)
O=C(c1cccs1)N(C(=S)N1CCN(c2ccccn2)CC1)c1ccccc1,10%,16%,15.4%,-8%,8%,7.85%,3%,1%,36.6%,6%,10%,20.8%,-2%,3%,16.1%,-3%,14%,63.8%
CSCSCC(CO)NC(=O)/C=C/c1c(C)[nH]c(=O)[nH]c1=O (configuration not stated),-2%,0%,92.5% (active),1%,7%,94.2% (active),1%,4%,93.8% (active),-3%,-11%,92.2% (active),3%,21%,92.8% (active),3%,8%,92.9% (active)
CC(Nc1ccc(Cl)c(Cl)c1)c1ccncc1 (configuration not stated),1%,98% (active),85.8% (active),-36%,95% (active),85.8% (active),-26%,98% (active),79.8% (active),32%,98% (active),83.9% (active),-47%,99% (active),86% (active),-1%,98% (active),82.6% (active)
CCOc1ccc2nc(NC(=O)c3c/c(=N\NC(=O)C[N+](C)(C)C)c4ccc(O)cc4o3)sc2c1,57%,64%,99.3% (active),28%,53%,99.6% (active),33%,65%,99.3% (active),13%,61%,98.6% (active),62%,62%,99.3% (active),41%,52%,99.2% (active)

# Source: PubChem BioAssay (NCI)
